# Screens from PubChem.
# TDP1 cell noCPT = qHTS for Inhibitors of human tyrosyl-DNA phosphodiesterase 1 (TDP1): qHTS in cells in absence of CPT; DT40 Tdp1-/- hTDP1 cells, no CPT, ATP luminescence, 48 h; Potency, µM (highest dose often 46.2 µM), for inactives: top-dose activity change, negative = growth inhibition, most hits filed as inhibitors; 420,000 compounds, 15% hits; AID 686978, 2013; note: potency is the fitted concentration of half-maximal effect; nearly all actives have a fitted effect of over 55% in size
#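 Camptothecin absent (DMSO only). Human TDP1-complemented DT40 knockout cells, 400 cells/well, 37 °C for minimum 48 hr; ATP measured via CellTiter-Glo, 30 min dark incubation, luminescence.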
# TDP1 cell CPT = qHTS for Inhibitors of human tyrosyl-DNA phosphodiesterase 1 (TDP1): qHTS in cells in presence of CPT; 420,000 compounds, 12% hits; AID 686979, 2013; Potency, µM (highest dose often 46.2 µM), without a hit: at the top dose activity change, negative = growth inhibition, actives largely listed as inhibitors; chicken DT40 Tdp1-/-;hTDP1 cells + 20 nM CPT, ATP luminescence, 48 h; note: potency is the fitted concentration of half-maximal effect; nearly all actives have a fitted effect of over 55% in size
#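 Cell growth measured by CellTiter-Glo luminescence after a minimum 48 h, 37 C compound exposure with 20 nM CPT in Tdp1-knockout DT40 cells stably expressing hTDP1, seeded 400/well; qHTS titration format.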
# IL-1B inflam inh = qHTS for Inhibitors of Inflammasome Signaling: IL-1-beta AlphaLISA Primary Screen | activity change, % at 57.5 µM | THP-1 LPS/ATP IL-1B secretion, AlphaLISA, 16 h; stronger effect = lower value | 360,000 compounds, 4.7% hits; in the data active = activity change below about -50%; inconclusive = mostly about -30% to -49%
#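 Secreted IL-1B measured by AlphaLISA bead assay after 16 h compound exposure of THP-1 cells; compounds (final up to 57.5 uM) added 1 h before LPS (250 ng/mL) and ATP (1.25 mM) stimulation; lower signal means less secretion.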
# HT1080 IDH1KD tx = qHTS for induction of synthetic lethality in tumor cells producing 2HG: qHTS for the HT-1080-IDH1KD cell line. Potency, µM (doses to about 46.1 µM), for the others: at the highest dose activity, negative = toxicity, hits mostly cytotoxic. AID 686971, 2013. HT-1080 IDH1 knockdown viability, ATP luminescence, 48 h. 360,000 compounds, 2% hits;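 note: potency is the fitted concentration of half-maximal effect; 0% = DMSO wells and -100% = cell-free medium wells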
#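 Assay cells: HT-1080 with IDH1 knockdown, 750 per well, RPMI/5% FBS. Exposure: 48 h at 37 °C following 2 h pre-incubation. Read: CellTiter-Glo luminescence; fitted concentration-response, curve class assigned.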
# HT1080-NT tox = qHTS for induction of synthetic lethality in tumor cells producing 2HG: qHTS for the HT-1080-NT fibrosarcoma cell line; HT-1080-NT fibrosarcoma viability, CellTiter-Glo ATP luminescence, 48 h; Potency, µM (series often up to 46.1 µM), for inactives: at the top dose activity, negative = less viability, hits mostly cytotoxic; 360,000 compounds, 1.6% hits; AID 686970, 2013;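 note: NT is the 2HG producing partner of a matched IDH1 knockdown line; potency is the fitted concentration of half-maximal effect; 0% = DMSO-treated cells and -100% = media-only wells without cells; nearly all actives have a fitted effect of over 55% in size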
#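 Viability of the 2HG-overproducing fibrosarcoma line after 48 hours of compound exposure at 37 degrees C was determined by luminescence with CellTiter-Glo, and concentration-effect curves were then fitted and categorized.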
# * = called active by the depositor; ? = inconclusive; · = no result shown; [ ] = remark or other dose. Shown are actives, neighbours in structure and some others; about 19% of the full set was active somewhere. Unless noted, calls come from the whole dose curve; as a rule, active = well fitted curve in the direction sought with a large enough effect; inconclusive = small, poorly fitted or top-dose-only effect, or another doubt; inactive = no such curve, though single readings can be large; an effect the other way counts as inactive or inconclusive. Unless noted, % is set by controls: 0 for no effect and ±100 for the full control effect.
SMILES,TDP1 cell noCPT,TDP1 cell CPT,IL-1B inflam inh,HT1080 IDH1KD tx,HT1080-NT tox
C=CCn1c(C)cc(-c2csc(NC(=O)C3=COCCO3)n2)c1C,?,?,-15,6%,3%
COc1ccc(NC(=O)COC(=O)Cc2c(F)cccc2Cl)cc1OC,-28%,-3%,15,-15%,0%
CC(C)CC1C(C#N)=C(N)OC2=C1C(=O)CC(c1ccccc1)C2 (stereo not given),1%,-9%,?,-2%,0%
Cc1ccc(S(=O)(=O)NC(C)C(=O)OCC(=O)N(C)c2ccccc2)cc1 (stereo not given),0%,-3%,24,-2%,2%
O=C(Nc1nc2ccccc2n1CCN1CCOCC1)c1ccccc1,-25%,-29%,6,-4%,-11%
COC(=O)C1=C(C)NC(=O)NC1c1ccc(OC)c(OC)c1 (stereo not given),-16%,1%,-1,0%,7%
Cc1ccc(NC(=O)N2CCC(CN3CCC(C)CC3)CC2)cc1F,-1%,-12%,·,·,·
Cc1cc(C)cc(NC(=O)CCC(=O)N2CCSc3ccccc32)c1,18µM*,?,3,0%,-1%
CCN(CC)C(=O)Oc1ccc2oc(=O)cc(-c3cc4cccc(OC)c4o3)c2c1,-27%,?,-65*,2%,15%
Cc1ccc(/C=C/C(=O)NCCc2c[nH]c3ccccc23)o1,-11%,-4%,-15,-1%,-1%
O=Nc1c(O)n(Cc2ccc(Cl)cc2)c2ccccc12,-25%,7%,-88*,?,?
O=C1Nc2ccc(I)cc2C1=Cc1cc(Br)c(O)c(Br)c1,11µM*,10µM*,·,·,·
CCN1C(=NCC(C)C)N[C@@H](c2cccc(C(F)(F)F)c2)C(C(=O)OC)=C1C,21µM*,?,?,-10%,-14%
COc1ccc(NC(=O)CN(C)C(=O)C(C)N2C(=O)c3ccccc3C2=O)cc1 (stereo not given),10%,7%,2,3%,1%
NC(N)=Nc1nc2ccc(Cl)cc2c(=O)[nH]1,13µM*,?,1,-1%,17%
Cc1[nH][nH]c(=O)c1C=NCc1ccc(Cl)cc1,-7%,-7%,5,1%,-1%
N#CCC(CNc1ncc(C(F)(F)F)cc1Cl)OC(=O)c1ccc(Cl)cc1Cl (stereo not given),-26%,-9%,?,-3%[9.24 µM],?
c1ccc(CN2CCN(c3nc4ccccc4c4ccccc34)CC2)cc1,?,21µM*,4,0%,-2%
CSc1ccc(CN2CCC(CO)(Cc3ccc(Cl)cc3)CC2)cc1,18µM*,?,-94*,-23%,?
CCN(C(=O)COC(=O)C1CCC(C(C)(C)C)CC1)c1c(N)n(Cc2ccccc2)c(=O)[nH]c1=O (stereo not given),16µM*,21µM*,-2,-1%,-4%
COc1ccc(CCNC(=O)CCCn2c(=S)[nH]c3ccsc3c2=O)cc1OC,?,-1%,-9,-1%,7%
Cc1nc2ccccc2nc1C,6%,10%,·,·,·
CCC(C)(C)n1nnnc1C(c1ccc(O)c(OC)c1)N1CCc2ccccc2C1 (stereo not given),13µM*,7.3µM*,17,?,3%[9.24 µM]
O=C(CCCOc1ccc(Cl)cc1Cl)N/N=C/c1cccc([N+](=O)[O-])c1,-25%,?,-5,0%,1%
Cc1ccc(-c2nc(NCc3cccnc3)c3ccccc3n2)cc1,-1%,27%,-76*,-14%,2%
SMILES,TDP1 cell noCPT,TDP1 cell CPT,IL-1B inflam inh,HT1080 IDH1KD tx,HT1080-NT tox
COc1ccccc1N1CCN(c2ncc(C(=O)N3CCN(c4cccc(Cl)c4)CC3)c3ccccc23)CC1,2.6µM*,2.6µM*,12,10%,15%
CCCc1nc2cc(C)c(Br)c(C)n2c1Cc1ccsc1,18µM*,12µM*,47,-29%,?
CC(C)N(C(=O)[C@H]1C[C@H](CC(=O)NCc2ccco2)C(=O)N2CCc3c([nH]c4cc(CCC(=O)N(C)C)ccc34)[C@]12C)C(C)C,?,?,-21,-1%,0%
O=C(COc1cccc(Cl)c1)Nc1ccc2c(c1)CCC2,-13%,-11%,-6,7%,-1%
Cc1ncc([N+](=O)[O-])n1S(=O)(=O)c1ccc2c(c1)OCCO2,-27%,1%,11,15%,18%
Cc1nn(-c2ccccc2)c(Cl)c1C(=O)Nc1nnc(C2CCCC2)s1,?,0%,-12,-18%,-4%
COc1ccc(C(=O)N/N=C/c2ccc3cccc(OCc4ccccc4)c3n2)cc1,8.2µM*,?,138,?,?
COc1ccccc1CNC(=O)C1CCN(c2nnc(C)c3c(C)n(-c4ccccc4)nc23)CC1,-22%,16%,·,·,·
O=S(=O)(NCC(c1ccco1)N1CCN(c2ccccc2F)CC1)c1ccc2c(c1)OCCO2 (stereo not given),?,?,-17,-8%,1%
COc1ccc(-c2c[n+](CC(=O)N3c4ccccc4Sc4ccccc43)c3n2CCC3)cc1,2.1µM*,2.3µM*,-62*,?,?
O=C(CN1CCN(Cc2ccc(F)cc2Cl)CC1)NCc1ccccc1,-21%,?,-8,1%,0%
O=C(CSc1nncn1-c1ccccc1F)NC1CC1,0%,-27%,5,6%,-1%
O=C(O)c1ccc(S(=O)(=O)c2ccc([N+](=O)[O-])cc2[N+](=O)[O-])cc1,?,21µM*,16,-7%,-4%
CNC(=S)N/N=C/c1cn(CCOc2ccccc2OC)c2ccccc12,6.5µM*,3.7µM*,-25,-18%,-10%
CCCC1=C([O-])C2N=CC=CC2=[N+](c2ccccn2)C1=O (stereo not given),-7%,-9%,-10,4%,3%
O=C(c1cc(-c2ccccc2)nc2ccccc12)N1CCCc2ccccc21,23µM*,?,-5,-11%,-3%
O=c1[nH]/c(=C\c2ccc([N+](=O)[O-])cc2)c(=O)[nH]/c1=C\c1ccc([N+](=O)[O-])cc1,-30%,?,·,·,·
COc1ccc(-c2csc(C(C)(O)c3cccc(F)c3)n2)cc1 (stereo not given),13µM*,18µM*,-5,?,-30%
